Source: PubChem BioAssay (National Center for Advancing Translational Sciences (NCATS))
Only a selection was taken, and hits are over-represented in it overall.
AmpC inh detg – inhibitors of E. coli AmpC beta-lactamase with detergent | AmpC hydrolysis of nitrocefin, absorbance 480 nm, 0.01% Triton | Potency, µM (series often up to 114 µM), without a hit: top-dose activity change, negative = inhibition, actives largely listed as inhibitors | hit rate 0.041% among 370,000 | AID 485294;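 further: potency means the concentration at half of the fitted maximal effect; 0% = no-compound wells and -100% = no-enzyme wells; nearly all actives have a fitted effect of over 25% in size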
Target sequence (P00811 whole entry, looked up): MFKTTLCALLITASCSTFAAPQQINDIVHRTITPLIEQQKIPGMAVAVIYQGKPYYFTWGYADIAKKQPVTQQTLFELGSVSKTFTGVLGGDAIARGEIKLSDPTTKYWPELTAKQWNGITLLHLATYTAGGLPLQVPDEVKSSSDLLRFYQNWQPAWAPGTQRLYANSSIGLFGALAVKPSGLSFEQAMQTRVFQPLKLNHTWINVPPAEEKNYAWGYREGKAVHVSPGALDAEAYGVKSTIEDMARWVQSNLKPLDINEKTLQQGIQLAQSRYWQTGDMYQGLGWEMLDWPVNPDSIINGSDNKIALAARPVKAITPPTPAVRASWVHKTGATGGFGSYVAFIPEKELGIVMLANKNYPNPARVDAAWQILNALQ
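AmpC (5.3 nM in the dispensed reagent) in 20 mM phosphate pH 7.0 with 0.01% (detergent screen) or 0.0001% Triton X-100 was preincubated with compounds for 15 min at room temperature. Nitrocefin was then added from an 800 uM solution, and hydrolysis was followed at 480 nm.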
Cycloheximide cs – counter-screen hit for Shiga toxin inhibitors, cycloheximide | hit rate 12% among 300,000 | cell reporter, cycloheximide protein synthesis inhibition counterscreen | max response, %; in the data active means max response mostly above about 13%, no sharp cut-off; inactive means mostly below about 14%; further: read at 38.3 µM for the half of the compounds with a filed dose; 0% is about no effect
AmpC no deterg – inhibitors of E. coli AmpC beta-lactamase without detergent; AmpC nitrocefin hydrolysis, absorbance 480 nm, 0.0001% Triton; Potency, µM (highest dose often 57.1 µM), inactives show top-dose activity change, negative = inhibition, most hits filed as inhibitors; hit rate 0.52% among 330,000; AID 485341;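 further: potency means the concentration at half of the fitted maximal effect; plate controls were no compound for no effect and no enzyme for full effect; nearly all actives have a fitted effect of over 20% in size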
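20 mM phosphate pH 7.0 + 0.01% (detergent screen) or 0.0001% Triton X-100; 5.3 nM AmpC reagent; cpd preinc 15 min RT; nitrocefin (800 uM stock) to start; A480 q20 s × 4 min; Activity was normalised to no-enzyme and no-compound control wells.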
Shiga inhibitor – Shiga toxin inhibition; inhibition, % at 38.7 µM; Vero cells, Shiga toxin protein synthesis inhibition reporter; hit rate 9.2% among 290,000; in the data active means inhibition mostly above about 28%, no sharp cut-off; inactive means mostly below about 43%; further: 0% is about no effect
NS1 function inh – blocks influenza NS1 protein function; Potency, µM (highest dose often 46.1 µM), inactives show at the highest dose activity, positive = more growth; hit rate 0.4% among 270,000; AID 2326; calls by dose curve; further: potency means the concentration at half of the fitted maximal effect; actives are rising curves; nearly all actives have a fitted effect of over 50% in size
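Growth recovery, yeast-based: influenza A NS1 expressed in S. cerevisiae causes slow growth, and suppressors are detected by OD600. The parent strain without NS1 is used as positive control.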
* = called active by the depositor; ? = inconclusive; / = no result given; [ ] = remark or other dose. Unless noted, the call rests on the fitted dose curve; in most records, active means well fitted curve in the direction sought with a large enough effect; inconclusive means small, poorly fitted or top-dose-only effect, or another doubt; inactive means no such curve, though single readings can be large; an effect the other way counts as inactive or inconclusive.

SMILES	AmpC inh detg	Cycloheximide cs	AmpC no deterg	Shiga inhibitor	NS1 function inh
CCCN1CCc2c(sc(NC(=O)CCS(=O)(=O)c3ccccc3)c2C(=O)OC)C1	1.1%	7.4	55.3%	-7.9	15.1%
Cn1c(=Nc2ccccc2)sc2ccccc21	3.5%	36.3*	-31.9%	81.6	-13.3%
Clc1c(-c2nnc3n2CCC3)sc2ccccc12	0.5%	15.3*	3.9%	49.7	-4.2%
CC(C)c1ccc(NC(=O)NCc2ccccn2)cc1	2.0%	32.8*	1.2%	67.8*	1.6%
NS(=O)(=O)c1cccc(NC(=O)c2ccno2)c1	-1.1%	1.0	-6.7%	2.7	5.9%
CN(C(=O)c1cc2ccccc2cc1O)C1CCCCC1	-3.4%	21.1*	-27.1%	22.5	-22.0%
CCC(=O)Nc1c(C)nn(-c2ccc(C)c(C)c2)c1C	-0.8%	21.9*	-7.4%	65.2*	-10.5%
Cc1cc(C)n(CC(=O)NC2CCCc3c2cnn3-c2ccc(C)c(C)c2)n1 (stereo unspecified)	-8.4%	38.1*	43.3%	54.4*	-3.3%
Cc1cccc(NC(=S)N2CCC(C(=O)c3ccc(F)cc3)CC2)c1C	0.3%	-0.7	?	18.3	13.5%
O=C(CN1CCCCCCC1)NC(=O)NC1CCCCC1	1.7%	23.2	-20.0%	51.4	-3.6%
Cc1cccc(CSc2nnc(-c3ccco3)o2)c1	-13.9%	31.8*	7.3%[2.29 µM]	88.8*	-59.7%
CCOc1ccc(-c2cnc3n2CCCCC3)cc1	-9.4%	8.6*	-17.4%	14.9	5.0%
CC(C)N1CCN(c2ccc(C(=O)c3c(-c4ccc(O)cc4)sc4cc(O)ccc34)cc2)CC1	/	5.9	/	7.6	/
CSc1cccc(NC(=O)C(C)NS(=O)(=O)c2ccc(F)cc2)c1 (stereo unspecified)	-5.2%	-1.5	-34.7%	-13.8	1.2%
Oc1oc(-c2ccc(Br)cc2)nc1C=Nc1ccc(Br)cn1	2.1%	-2.8	-25.2%	15.0	/
CSc1ccccc1-c1nnc(-c2ccc(C)cc2)o1	-6.4%	39.2*	0.5%	143.3*	-39.7%
CCn1c(SCc2ccc(C(=O)Nc3nccs3)cc2)nnc1-c1ccc(N)cc1	0.2%	19.7*	-4.6%	45.8	18.6%
Cc1nn(Cc2ccccc2)c(C)c1NC(=O)c1noc2c1CCc1ccccc1-2	-9.0%	-2.0	43.4%	-18.4	11.8%
N/C(=N\OC(=O)c1cccc([N+](=O)[O-])c1)c1cccnc1	-11.9%	25.9*	-15.1%	23.0	-1.3%
N#C/C(=C\c1ccc(N2CCCCC2)o1)C(N)=O	-0.2%	16.9*	-5.3%	20.0	-1.4%
COc1ccccc1CCCNC(=O)C1CCC(=O)N(Cc2ccccc2F)C1 (stereo unspecified)	-11.5%	40.7*	58.8%	99.6*	-5.8%
CCOC(=O)C1(Cc2ccccc2)CCCN(C2CCN(C(C)=O)CC2)C1 (stereo unspecified)	3.7%	-1.3	90.3%	-2.8	1.2%
CCOC(=O)c1cccc(NC(=O)CCc2c(C)nn(-c3ccc(N4CCOCC4)nn3)c2C)c1	-5.4%	/	/	/	/
O=C(O)c1ccc(/C=N/Nc2ccc(C(F)(F)F)cn2)cc1	-7.5%	35.3*	-35.8%	83.7*	/
Cc1c(C)c2ccc(OCC(=O)NCCCN3CCCC3=O)cc2oc1=O	0.4%	-6.3	1.9%	18.3	3.3%
SMILES	AmpC inh detg	Cycloheximide cs	AmpC no deterg	Shiga inhibitor	NS1 function inh
CCN(CC)S(=O)(=O)c1ccc(C(=O)Nc2cccc(C)c2)cc1	0.6%	15.3	-13.6%	68.4	-31.6%
CCc1ccccc1NC(=O)CNC(=O)CCc1nc2sc3c(c2c(=O)[nH]1)CCCC3	?	/	31.6µM*	/	/
Cc1ccc(OCC(=O)O/N=C(\N)Cc2ccc([N+](=O)[O-])cc2)cc1C	12.3%	1.0	-17.2%	-5.1	-60.6%
Cc1ccc(NC(=O)Nc2cccc([N+](=O)[O-])c2)cc1F	-2.9%	31.1*	-53.8%	53.9*	-31.7%
COc1ccc2oc(=O)c(C(=O)NCC3CCCO3)cc2c1 (stereo unspecified)	-15.9%	28.9*	-11.2%	45.0	-5.4%
CCN(CC)c1ccc(/C=N/NC(=O)c2c(Cl)cnn2C)c(O)c1	-11.4%	44.1*	14.1%	55.7*	-63.8%
COC(=O)c1ccc(COC(=O)CNC(=O)c2ccc(C)s2)cc1	?	/	-1.5%	/	/
